# In ChEMBL document CHEMBL1961873, “Compounds: GSK PKIS; Assays: Nanosyn kinase panel” (2012):
# Key:
# [1] = target: T1, Inhibitor of nuclear factor kappa-B kinase subunit epsilon (Homo sapiens) (UniProt Q14164); conditions: at 1 µM;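 further: reported values are averaged percent inhibition figures against human IKKε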
# T1 sequence (whole entry): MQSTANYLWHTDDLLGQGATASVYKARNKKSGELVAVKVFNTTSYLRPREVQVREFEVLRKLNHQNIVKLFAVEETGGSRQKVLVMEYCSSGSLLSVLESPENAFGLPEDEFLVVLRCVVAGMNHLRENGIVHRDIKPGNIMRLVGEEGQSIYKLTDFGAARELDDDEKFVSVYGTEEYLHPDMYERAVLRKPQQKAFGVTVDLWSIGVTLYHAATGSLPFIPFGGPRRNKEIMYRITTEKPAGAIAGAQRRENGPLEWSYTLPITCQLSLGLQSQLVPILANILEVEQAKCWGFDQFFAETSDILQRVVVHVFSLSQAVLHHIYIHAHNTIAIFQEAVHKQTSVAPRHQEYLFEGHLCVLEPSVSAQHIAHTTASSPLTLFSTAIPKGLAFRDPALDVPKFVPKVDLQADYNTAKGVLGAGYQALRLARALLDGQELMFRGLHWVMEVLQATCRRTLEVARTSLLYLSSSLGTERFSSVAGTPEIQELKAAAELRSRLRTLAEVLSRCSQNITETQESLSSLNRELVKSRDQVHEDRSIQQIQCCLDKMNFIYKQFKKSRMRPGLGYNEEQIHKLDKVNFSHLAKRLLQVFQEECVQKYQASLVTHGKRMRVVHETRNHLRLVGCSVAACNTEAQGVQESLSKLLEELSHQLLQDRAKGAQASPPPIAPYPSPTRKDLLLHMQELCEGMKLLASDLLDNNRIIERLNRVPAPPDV
# [2] = target: T2, Serine/threonine-protein kinase Nek1 (Homo sapiens) (UniProt Q96PY6); conditions: at 0.1 µM
# T2 sequence (whole entry): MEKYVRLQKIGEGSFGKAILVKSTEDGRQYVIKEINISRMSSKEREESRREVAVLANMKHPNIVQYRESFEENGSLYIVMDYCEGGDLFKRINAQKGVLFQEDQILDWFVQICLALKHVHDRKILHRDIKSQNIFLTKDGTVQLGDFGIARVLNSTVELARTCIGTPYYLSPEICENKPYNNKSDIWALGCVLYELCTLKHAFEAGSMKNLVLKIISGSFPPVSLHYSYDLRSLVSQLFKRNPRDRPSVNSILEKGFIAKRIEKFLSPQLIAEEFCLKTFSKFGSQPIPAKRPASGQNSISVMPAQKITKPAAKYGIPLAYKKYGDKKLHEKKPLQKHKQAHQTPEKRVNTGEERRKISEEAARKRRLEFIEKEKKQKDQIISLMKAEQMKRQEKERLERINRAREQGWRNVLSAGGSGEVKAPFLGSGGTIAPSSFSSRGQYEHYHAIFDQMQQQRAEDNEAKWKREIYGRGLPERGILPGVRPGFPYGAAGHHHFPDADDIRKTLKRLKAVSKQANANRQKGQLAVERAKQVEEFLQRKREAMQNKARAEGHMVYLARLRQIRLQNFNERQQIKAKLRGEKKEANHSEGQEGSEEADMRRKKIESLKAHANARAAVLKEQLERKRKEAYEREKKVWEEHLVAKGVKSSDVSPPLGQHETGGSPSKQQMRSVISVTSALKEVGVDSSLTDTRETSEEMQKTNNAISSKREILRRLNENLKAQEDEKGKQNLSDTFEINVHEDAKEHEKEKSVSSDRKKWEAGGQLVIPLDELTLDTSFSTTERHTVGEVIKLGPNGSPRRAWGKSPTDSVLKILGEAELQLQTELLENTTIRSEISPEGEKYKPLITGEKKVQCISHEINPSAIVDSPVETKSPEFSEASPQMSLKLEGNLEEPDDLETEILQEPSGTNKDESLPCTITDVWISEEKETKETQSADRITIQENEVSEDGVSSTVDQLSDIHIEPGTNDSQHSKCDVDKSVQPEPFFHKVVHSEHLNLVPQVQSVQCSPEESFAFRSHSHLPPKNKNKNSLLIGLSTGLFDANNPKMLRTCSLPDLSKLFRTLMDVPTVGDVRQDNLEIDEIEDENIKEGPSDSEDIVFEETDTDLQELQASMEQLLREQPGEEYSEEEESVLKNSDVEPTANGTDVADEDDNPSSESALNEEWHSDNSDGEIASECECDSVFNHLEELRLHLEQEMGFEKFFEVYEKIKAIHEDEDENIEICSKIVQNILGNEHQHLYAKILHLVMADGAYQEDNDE
# [3] = target: T2, Serine/threonine-protein kinase Nek1 (Homo sapiens); conditions: at 1 µM
# [4] = target: T3, Serine/threonine-protein kinase Nek2 (Homo sapiens) (UniProt P51955); conditions: at 0.1 µM
# T3 sequence (whole entry): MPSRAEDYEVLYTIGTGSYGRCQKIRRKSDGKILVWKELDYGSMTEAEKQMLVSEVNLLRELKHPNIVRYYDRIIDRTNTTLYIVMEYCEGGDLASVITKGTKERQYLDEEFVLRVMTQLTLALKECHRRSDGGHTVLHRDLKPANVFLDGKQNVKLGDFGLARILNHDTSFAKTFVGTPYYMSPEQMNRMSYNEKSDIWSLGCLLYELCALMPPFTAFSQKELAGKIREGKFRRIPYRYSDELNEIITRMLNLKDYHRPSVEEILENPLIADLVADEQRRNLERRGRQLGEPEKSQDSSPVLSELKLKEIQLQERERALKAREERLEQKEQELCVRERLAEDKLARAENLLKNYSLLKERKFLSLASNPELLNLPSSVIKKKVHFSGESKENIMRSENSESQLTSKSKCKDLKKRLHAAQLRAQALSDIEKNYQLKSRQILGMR
# [5] = target: T3, Serine/threonine-protein kinase Nek2 (Homo sapiens); conditions: at 1 µM
# [6] = target: Serine/threonine-protein kinase Nek6 (Homo sapiens) (UniProt Q9HC98); conditions: at 0.1 µM
# Sequence of Serine/threonine-protein kinase Nek6 (Homo sapiens) (Q9HC98 whole entry): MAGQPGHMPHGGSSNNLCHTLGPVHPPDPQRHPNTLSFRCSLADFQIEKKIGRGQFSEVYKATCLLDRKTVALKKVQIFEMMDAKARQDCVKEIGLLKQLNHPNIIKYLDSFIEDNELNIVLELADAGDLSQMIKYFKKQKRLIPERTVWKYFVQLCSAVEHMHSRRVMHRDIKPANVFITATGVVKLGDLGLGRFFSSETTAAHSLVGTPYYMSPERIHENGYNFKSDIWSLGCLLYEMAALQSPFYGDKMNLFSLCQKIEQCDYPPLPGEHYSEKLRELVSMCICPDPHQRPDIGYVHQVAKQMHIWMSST
# [7] = target: Serine/threonine-protein kinase Nek6 (Homo sapiens) (UniProt Q9HC98); conditions: at 1 µM
# [8] = target: Serine/threonine-protein kinase Nek7 (Homo sapiens) (UniProt Q8TDX7); conditions: at 0.1 µM
# Sequence of Serine/threonine-protein kinase Nek7 (Homo sapiens) (Q8TDX7 whole entry, looked up): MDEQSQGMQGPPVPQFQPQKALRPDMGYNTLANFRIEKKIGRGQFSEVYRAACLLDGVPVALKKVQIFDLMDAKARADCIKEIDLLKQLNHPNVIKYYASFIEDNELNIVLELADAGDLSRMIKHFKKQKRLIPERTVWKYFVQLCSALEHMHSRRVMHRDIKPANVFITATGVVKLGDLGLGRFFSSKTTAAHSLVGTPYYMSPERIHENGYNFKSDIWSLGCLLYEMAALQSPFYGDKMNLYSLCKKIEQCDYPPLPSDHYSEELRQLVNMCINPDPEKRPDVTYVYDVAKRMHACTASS
# [9] = target: Serine/threonine-protein kinase Nek7 (Homo sapiens) (UniProt Q8TDX7); conditions: at 1 µM
# [10] = target: T4, Serine/threonine-protein kinase Nek9 (Homo sapiens) (UniProt Q8TD19); conditions: at 0.1 µM
# T4 sequence (whole entry): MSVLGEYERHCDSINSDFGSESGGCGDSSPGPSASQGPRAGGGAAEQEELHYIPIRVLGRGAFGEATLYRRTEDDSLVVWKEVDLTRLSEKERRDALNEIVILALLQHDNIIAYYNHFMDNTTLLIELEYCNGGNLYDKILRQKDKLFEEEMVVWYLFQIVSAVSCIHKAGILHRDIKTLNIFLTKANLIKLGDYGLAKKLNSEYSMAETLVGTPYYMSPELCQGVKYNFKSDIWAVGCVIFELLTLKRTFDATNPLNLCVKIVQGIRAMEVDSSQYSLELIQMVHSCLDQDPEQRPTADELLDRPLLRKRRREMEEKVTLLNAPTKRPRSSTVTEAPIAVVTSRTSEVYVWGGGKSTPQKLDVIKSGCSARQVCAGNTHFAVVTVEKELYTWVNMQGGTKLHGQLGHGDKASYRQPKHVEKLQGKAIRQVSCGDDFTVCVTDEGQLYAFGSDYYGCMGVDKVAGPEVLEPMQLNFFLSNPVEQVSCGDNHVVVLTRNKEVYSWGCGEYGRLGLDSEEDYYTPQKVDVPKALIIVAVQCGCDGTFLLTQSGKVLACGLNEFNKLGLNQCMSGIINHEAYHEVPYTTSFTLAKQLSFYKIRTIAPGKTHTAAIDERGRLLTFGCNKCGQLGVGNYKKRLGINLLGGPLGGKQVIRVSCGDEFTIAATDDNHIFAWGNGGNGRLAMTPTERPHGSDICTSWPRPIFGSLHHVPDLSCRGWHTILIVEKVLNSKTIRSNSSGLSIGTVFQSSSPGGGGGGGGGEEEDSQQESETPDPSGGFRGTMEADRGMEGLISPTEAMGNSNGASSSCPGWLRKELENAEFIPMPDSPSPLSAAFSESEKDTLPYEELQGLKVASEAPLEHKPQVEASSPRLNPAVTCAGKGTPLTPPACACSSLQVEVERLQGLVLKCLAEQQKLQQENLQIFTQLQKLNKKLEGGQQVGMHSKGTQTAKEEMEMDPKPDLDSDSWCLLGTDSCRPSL
# [11] = target: T4, Serine/threonine-protein kinase Nek9 (Homo sapiens); conditions: at 1 µM
# [12] = target: Serine/threonine-protein kinase PLK1 (Homo sapiens) (UniProt P53350); conditions: at 0.1 µM
# Sequence of Serine/threonine-protein kinase PLK1 (Homo sapiens) (P53350 whole entry): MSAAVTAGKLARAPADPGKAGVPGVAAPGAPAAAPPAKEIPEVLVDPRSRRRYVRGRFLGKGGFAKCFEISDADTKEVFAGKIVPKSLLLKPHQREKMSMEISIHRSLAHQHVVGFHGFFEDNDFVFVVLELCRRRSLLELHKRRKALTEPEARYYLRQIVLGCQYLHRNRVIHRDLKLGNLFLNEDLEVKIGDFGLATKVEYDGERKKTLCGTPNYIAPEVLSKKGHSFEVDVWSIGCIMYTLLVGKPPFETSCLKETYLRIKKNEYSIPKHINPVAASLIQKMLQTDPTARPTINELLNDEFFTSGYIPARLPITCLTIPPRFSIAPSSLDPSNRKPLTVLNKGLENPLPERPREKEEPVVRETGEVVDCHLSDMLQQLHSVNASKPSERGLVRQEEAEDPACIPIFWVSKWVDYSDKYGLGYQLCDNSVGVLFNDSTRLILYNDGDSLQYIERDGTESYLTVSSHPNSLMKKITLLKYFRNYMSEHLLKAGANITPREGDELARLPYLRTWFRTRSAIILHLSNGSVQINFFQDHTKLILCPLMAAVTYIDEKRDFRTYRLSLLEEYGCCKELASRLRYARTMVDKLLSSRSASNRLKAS
# [13] = target: Serine/threonine-protein kinase PLK1 (Homo sapiens) (UniProt P53350); conditions: at 1 µM
# [14] = target: T5, Dual specificity protein kinase TTK (Homo sapiens) (UniProt P33981); conditions: at 0.1 µM
# T5 sequence (whole entry): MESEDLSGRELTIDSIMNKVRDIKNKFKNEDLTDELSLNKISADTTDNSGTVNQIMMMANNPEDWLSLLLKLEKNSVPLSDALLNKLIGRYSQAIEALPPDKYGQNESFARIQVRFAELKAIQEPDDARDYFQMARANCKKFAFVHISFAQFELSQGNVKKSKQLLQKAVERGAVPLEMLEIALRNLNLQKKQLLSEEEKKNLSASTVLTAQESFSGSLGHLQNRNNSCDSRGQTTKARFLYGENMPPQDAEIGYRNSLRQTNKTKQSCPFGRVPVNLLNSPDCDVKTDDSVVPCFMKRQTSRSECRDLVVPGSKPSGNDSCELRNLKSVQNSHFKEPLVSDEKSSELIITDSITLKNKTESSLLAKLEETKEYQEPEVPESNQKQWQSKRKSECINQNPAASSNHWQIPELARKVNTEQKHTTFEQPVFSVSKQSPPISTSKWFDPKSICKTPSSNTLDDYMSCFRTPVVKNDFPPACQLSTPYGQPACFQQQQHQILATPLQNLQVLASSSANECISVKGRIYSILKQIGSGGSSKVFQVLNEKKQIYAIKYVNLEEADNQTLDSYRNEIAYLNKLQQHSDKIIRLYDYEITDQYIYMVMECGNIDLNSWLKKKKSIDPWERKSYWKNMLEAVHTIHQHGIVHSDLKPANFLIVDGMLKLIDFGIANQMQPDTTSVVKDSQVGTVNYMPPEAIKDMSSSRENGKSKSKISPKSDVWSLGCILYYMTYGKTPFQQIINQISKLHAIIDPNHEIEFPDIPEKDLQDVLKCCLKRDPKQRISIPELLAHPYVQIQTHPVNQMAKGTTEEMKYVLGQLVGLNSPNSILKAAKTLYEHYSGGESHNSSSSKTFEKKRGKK
# [15] = system: T6, Receptor-type tyrosine-protein kinase FLT3 (Homo sapiens), P36888 [D835Y]; conditions: at 1 µM
# T6 sequence (whole entry): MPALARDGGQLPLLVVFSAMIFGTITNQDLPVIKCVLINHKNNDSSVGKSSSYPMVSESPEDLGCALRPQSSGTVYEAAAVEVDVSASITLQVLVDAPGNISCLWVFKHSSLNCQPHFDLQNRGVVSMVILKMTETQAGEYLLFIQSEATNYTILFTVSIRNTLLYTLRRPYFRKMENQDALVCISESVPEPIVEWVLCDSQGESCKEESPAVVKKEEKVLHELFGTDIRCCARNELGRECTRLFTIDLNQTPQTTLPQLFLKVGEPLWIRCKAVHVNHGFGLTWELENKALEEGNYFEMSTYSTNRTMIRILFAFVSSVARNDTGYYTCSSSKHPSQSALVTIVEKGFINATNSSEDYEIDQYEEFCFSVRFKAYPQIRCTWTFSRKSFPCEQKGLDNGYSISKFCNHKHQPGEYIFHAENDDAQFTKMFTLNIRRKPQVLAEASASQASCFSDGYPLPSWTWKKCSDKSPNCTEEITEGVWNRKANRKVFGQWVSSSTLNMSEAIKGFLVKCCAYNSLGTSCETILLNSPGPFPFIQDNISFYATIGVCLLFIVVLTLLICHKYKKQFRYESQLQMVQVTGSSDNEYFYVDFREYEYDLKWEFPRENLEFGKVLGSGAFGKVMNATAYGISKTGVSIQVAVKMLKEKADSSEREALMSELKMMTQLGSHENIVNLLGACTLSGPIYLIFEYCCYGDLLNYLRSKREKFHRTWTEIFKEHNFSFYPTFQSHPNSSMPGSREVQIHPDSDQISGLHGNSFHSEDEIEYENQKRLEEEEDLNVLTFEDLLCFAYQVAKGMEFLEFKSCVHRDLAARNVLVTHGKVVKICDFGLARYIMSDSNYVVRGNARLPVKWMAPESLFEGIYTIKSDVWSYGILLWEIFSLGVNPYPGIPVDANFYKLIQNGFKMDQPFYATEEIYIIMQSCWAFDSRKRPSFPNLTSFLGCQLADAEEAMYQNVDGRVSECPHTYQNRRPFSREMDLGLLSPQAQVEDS
# [16] = target: Vascular endothelial growth factor receptor 3 (Homo sapiens) (UniProt P35916); conditions: at 0.1 µM
# Sequence of Vascular endothelial growth factor receptor 3 (Homo sapiens) (P35916 whole entry): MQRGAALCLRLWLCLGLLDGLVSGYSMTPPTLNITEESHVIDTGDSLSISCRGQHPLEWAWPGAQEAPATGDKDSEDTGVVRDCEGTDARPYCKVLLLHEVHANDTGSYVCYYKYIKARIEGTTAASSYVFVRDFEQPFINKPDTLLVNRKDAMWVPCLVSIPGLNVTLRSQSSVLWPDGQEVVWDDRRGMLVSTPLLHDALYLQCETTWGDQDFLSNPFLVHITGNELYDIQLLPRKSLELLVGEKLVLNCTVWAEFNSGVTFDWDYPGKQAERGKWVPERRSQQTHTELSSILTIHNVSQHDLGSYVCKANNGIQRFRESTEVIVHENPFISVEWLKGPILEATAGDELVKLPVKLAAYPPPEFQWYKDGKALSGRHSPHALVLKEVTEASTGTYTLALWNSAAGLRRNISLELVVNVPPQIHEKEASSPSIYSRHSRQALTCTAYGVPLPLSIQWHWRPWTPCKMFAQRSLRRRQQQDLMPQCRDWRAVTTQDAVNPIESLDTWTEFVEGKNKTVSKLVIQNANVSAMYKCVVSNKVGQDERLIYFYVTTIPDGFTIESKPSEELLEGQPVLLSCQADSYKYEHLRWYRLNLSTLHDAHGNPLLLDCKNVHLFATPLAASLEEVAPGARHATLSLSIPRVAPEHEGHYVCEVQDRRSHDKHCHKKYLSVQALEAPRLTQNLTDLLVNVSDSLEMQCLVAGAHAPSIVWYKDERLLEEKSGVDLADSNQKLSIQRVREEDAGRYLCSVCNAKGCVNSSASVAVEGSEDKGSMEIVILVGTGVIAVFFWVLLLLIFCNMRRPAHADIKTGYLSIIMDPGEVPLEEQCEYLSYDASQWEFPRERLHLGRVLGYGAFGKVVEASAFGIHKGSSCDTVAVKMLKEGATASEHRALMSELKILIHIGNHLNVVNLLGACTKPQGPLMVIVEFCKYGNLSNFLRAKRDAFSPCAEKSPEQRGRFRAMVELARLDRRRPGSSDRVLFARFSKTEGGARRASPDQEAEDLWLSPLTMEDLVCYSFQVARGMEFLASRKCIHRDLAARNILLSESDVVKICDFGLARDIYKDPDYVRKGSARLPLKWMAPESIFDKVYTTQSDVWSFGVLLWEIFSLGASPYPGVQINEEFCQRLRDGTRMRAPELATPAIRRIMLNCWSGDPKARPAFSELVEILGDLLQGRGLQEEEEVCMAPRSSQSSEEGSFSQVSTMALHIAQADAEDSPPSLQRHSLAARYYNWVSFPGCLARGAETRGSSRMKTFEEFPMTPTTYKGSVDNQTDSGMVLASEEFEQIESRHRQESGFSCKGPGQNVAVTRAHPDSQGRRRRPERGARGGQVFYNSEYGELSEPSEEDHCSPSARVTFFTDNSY
# [17] = target: Vascular endothelial growth factor receptor 3 (Homo sapiens) (UniProt P35916); conditions: at 1 µM
# [18] = target: Macrophage colony-stimulating factor 1 receptor (Homo sapiens) (UniProt P07333); conditions: at 0.1 µM
# Sequence of Macrophage colony-stimulating factor 1 receptor (Homo sapiens) (P07333 whole entry): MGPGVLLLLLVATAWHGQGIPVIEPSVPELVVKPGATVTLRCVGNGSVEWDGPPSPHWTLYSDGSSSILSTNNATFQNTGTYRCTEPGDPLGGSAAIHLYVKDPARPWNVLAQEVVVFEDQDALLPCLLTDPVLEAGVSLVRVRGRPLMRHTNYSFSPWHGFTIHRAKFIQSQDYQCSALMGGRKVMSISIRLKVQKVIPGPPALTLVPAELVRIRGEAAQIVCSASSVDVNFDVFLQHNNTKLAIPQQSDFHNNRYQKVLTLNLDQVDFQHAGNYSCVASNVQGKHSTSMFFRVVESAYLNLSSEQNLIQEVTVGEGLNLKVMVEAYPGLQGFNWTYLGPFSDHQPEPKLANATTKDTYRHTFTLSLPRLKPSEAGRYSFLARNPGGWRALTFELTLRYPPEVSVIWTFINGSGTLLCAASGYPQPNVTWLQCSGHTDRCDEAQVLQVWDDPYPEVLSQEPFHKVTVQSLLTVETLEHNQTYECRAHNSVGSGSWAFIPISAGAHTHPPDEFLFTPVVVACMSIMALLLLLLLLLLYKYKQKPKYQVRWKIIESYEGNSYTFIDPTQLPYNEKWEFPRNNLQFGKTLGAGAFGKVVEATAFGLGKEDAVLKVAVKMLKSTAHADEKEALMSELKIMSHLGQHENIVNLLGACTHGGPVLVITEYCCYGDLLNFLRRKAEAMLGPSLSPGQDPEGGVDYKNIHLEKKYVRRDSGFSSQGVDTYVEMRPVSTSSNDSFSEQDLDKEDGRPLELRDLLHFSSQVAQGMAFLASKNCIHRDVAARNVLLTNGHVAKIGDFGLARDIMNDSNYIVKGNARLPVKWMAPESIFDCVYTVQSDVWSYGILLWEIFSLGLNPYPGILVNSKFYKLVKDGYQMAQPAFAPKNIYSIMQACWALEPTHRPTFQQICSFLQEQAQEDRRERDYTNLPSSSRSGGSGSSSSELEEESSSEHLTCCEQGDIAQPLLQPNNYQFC
# [19] = target: Macrophage colony-stimulating factor 1 receptor (Homo sapiens) (UniProt P07333); conditions: at 1 µM
# [20] = target: Tyrosine-protein kinase Fyn (Homo sapiens) (UniProt P06241); conditions: at 0.1 µM
# Sequence of Tyrosine-protein kinase Fyn (Homo sapiens) (P06241 2-537 limits assumed): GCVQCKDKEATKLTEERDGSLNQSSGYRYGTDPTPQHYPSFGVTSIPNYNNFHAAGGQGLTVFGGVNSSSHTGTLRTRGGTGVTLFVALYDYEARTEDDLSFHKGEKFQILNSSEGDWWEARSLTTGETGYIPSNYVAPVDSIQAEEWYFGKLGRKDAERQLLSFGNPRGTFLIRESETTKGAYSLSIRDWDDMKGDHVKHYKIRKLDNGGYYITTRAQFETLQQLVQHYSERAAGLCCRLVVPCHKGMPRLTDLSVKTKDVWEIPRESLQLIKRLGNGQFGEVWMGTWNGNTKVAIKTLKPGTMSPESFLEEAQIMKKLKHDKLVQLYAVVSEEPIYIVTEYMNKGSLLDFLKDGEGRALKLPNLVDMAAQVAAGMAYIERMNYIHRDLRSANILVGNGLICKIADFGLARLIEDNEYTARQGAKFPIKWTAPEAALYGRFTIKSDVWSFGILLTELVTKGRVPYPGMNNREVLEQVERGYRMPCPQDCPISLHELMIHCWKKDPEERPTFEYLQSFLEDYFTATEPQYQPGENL
smiles,measurement,setting,value
CN(C)CCOc1ccc(-c2nc(-c3ccncc3)c(-c3ccc4c(c3)CC/C4=N\O)[nH]2)cc1,inhibition,[1],7.42%
same,inhibition,[2],0.81%
same,inhibition,[3],5.31%
same,inhibition,[4],2.72%
same,inhibition,[5],4.52%
same,inhibition,[6],3.81%
same,inhibition,[7],0.68%
same,inhibition,[8],1.62%
same,inhibition,[9],2.67%
same,inhibition,[10],4.08%
same,inhibition,[11],4.4%
same,inhibition,[12],2.08%
same,inhibition,[13],2.04%
same,inhibition,[14],6.91%
same,inhibition,[15],7.87%
same,inhibition,[16],1.85%
same,inhibition,[17],3.47%
same,inhibition,[18],-1.89%
same,inhibition,[19],4.02%
same,inhibition,[20],0.02%
